Measurements from the supplement of paper PMC13392028.
Whole data set: some 4,100 sequences, median “RBNS R-value (6-mer enrichment in protein-bound RNA vs input library)” near 0.99, cut for the highest 2% near 1.4. The full list was thinned out, with the highest values kept by preference.

Tested on: PfIESI-1 RRM domain (Plasmodium falciparum ortholog aa 875-1232, GST fusion)
Assay: RBNS R-value (6-mer enrichment in protein-bound RNA vs input library) (ratio); higher = stronger binding preference; the methods of the paper give 50 / 100 / 500 nM protein instead
Procedure: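 RNA Bind-n-Seq: recombinant GST-tagged IESI-1 RRM domain was incubated at room temperature with a random 40-nt in vitro transcribed RNA library at 250, 500 or 1000 nM protein. Bound RNA was pulled down on glutathione beads and sequenced. R-value is the enrichment of each 6-mer in the bound RNA relative to the input library. Each 6-mer sits inside the random 40-mer context, not as an isolated oligo. Values are replicate 1 only.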

Sequence | RBNS R-value (protein concentration: 250 nM) | RBNS R-value (protein concentration: 500 nM) | RBNS R-value (protein concentration: 1000 nM)
CCUGCG | 1.1 | 1.05 | 1.1
GAUGAA | 1.88 | 2 | 1.59
UAUGCG | 0.899 | 0.892 | 0.894
CCGGGU | 1.19 | 1.08 | 1.17
GUGAUA | 1.31 | 1.43 | 1.28
CAUUAA | 0.748 | 0.797 | 0.751
UAUGAU | 1.95 | 2.17 | 1.61
CUUUUU | 0.934 | 0.932 | 0.919
CCUGAU | 1.99 | 2.08 | 1.66
GAAUGA | 1.47 | 1.55 | 1.36
GAUUCC | 1.51 | 1.47 | 1.38
UUUUGU | 0.909 | 0.927 | 0.922
UGCCCG | 1.32 | 1.16 | 1.2
UACCGA | 1.01 | 0.978 | 0.96
AAUUAA | 0.748 | 0.862 | 0.797
CCCGGG | 1.56 | 1.3 | 1.42
CGGUCA | 0.933 | 0.898 | 0.979
UGGCAU | 1.09 | 1.07 | 1.06
UAUGCA | 0.846 | 0.862 | 0.85
CGGGUC | 1.03 | 0.928 | 1.06
AAUGAG | 1.02 | 1.1 | 1.07
GUAAUU | 0.943 | 0.984 | 0.95
ACCUGA | 1.51 | 1.48 | 1.37
UCCUUU | 0.883 | 0.825 | 0.875

Sequence | RBNS R-value (protein concentration: 250 nM) | RBNS R-value (protein concentration: 500 nM) | RBNS R-value (protein concentration: 1000 nM)
CCGAGC | 1.29 | 1.16 | 1.24
AUUCCG | 1.2 | 1.14 | 1.16
GUGAUC | 1.06 | 1.1 | 1.06
CAAUGG | 1.03 | 1.03 | 1.06
AAUGCU | 0.913 | 0.938 | 0.914
CUCCCU | 0.934 | 0.873 | 0.909
AAAAAG | 1.2 | 1.37 | 1.29
CCCUCG | 1.05 | 0.973 | 1.06
GUGUCA | 0.85 | 0.872 | 0.887
GGUGAU | 1.33 | 1.4 | 1.28
CUGAAU | 1.01 | 1.05 | 1.01
CUCGAG | 1.38 | 1.28 | 1.27
GUCUUC | 0.908 | 0.868 | 0.954
AAAUGC | 0.994 | 1.07 | 1.05
GACGAG | 1.12 | 1.13 | 1.11
GAUGGU | 1.18 | 1.23 | 1.13
CUGAUU | 2.52 | 2.66 | 1.97
GCACUA | 0.903 | 0.86 | 0.892
GACACC | 1.56 | 1.32 | 1.35
CGUGAC | 1 | 0.946 | 1
GUCGAG | 0.954 | 0.931 | 0.991
ACGGGA | 1.1 | 1.06 | 1.1
CAAUGA | 1.34 | 1.41 | 1.24
GGGAAC | 1.14 | 1.14 | 1.17

Sequence | RBNS R-value (protein concentration: 250 nM) | RBNS R-value (protein concentration: 500 nM) | RBNS R-value (protein concentration: 1000 nM)
AGCAGG | 1.02 | 1.05 | 1.12
AACAGG | 0.999 | 1.07 | 1.06
AAUGUU | 0.827 | 0.922 | 0.9
UGUGAC | 0.993 | 0.99 | 0.972
ACACCU | 1.23 | 1.16 | 1.12
UUAUUA | 0.766 | 0.749 | 0.734
ACCGAG | 1.34 | 1.24 | 1.25
AAUGCG | 0.939 | 0.968 | 0.95
ACUGAC | 1.04 | 1.03 | 1.04
GUCAAG | 0.874 | 0.904 | 0.946
GAAUGC | 1.08 | 1.07 | 1.08
CCUUGC | 1.16 | 1.03 | 1.09
ACGCCU | 1.07 | 0.995 | 1.03
GGCACU | 1.11 | 1.03 | 1.07
AAUAAU | 0.738 | 0.867 | 0.789
CCGAGA | 1.59 | 1.4 | 1.41
AAUUGA | 1.37 | 1.52 | 1.31
AGUCCC | 1.01 | 0.956 | 1.01
CGAAAA | 1.17 | 1.28 | 1.23
GCUGAC | 1.07 | 1.02 | 1.07
UCCGAA | 1.1 | 1.1 | 1.13
UUCGCC | 1.06 | 0.992 | 1.03
ACACCG | 1.17 | 1.12 | 1.15
CACCUG | 1.41 | 1.3 | 1.29

Sequence | RBNS R-value (protein concentration: 250 nM) | RBNS R-value (protein concentration: 500 nM) | RBNS R-value (protein concentration: 1000 nM)
AACACA | 0.942 | 1.02 | 0.978
CAGAAC | 1.11 | 1.13 | 1.13
GUGCGC | 0.961 | 0.907 | 0.975
GUAUUG | 0.976 | 0.938 | 0.944
CCCGCU | 1.09 | 0.999 | 1.04
CAUUCC | 1.04 | 0.997 | 1.05
AGAGAC | 1.18 | 1.21 | 1.17
GGCUGG | 1.06 | 1 | 1.08
AAUUUU | 0.989 | 1.08 | 1.03
ACUGAU | 1.89 | 2.06 | 1.65
CCCUCU | 0.993 | 0.894 | 0.949
UGUCAG | 0.921 | 0.924 | 0.976
UUAUCG | 0.802 | 0.76 | 0.799
CAUUUC | 0.964 | 0.947 | 0.999
AUGAAU | 1.08 | 1.18 | 1.04
UACAAA | 0.828 | 0.904 | 0.843
ACCUAU | 0.891 | 0.846 | 0.828
CGUGAU | 1.56 | 1.62 | 1.39
GCUUGA | 1.36 | 1.4 | 1.28
CAUGCC | 1.04 | 0.974 | 1.05
UUUUUG | 1.18 | 1.26 | 1.16
